From PubChem
JMJD2A Tudor inh – qHTS Assay for Inhibitors of JMJD2A-Tudor Domain | AlphaScreen JMJD2A-Tudor / H3K4me3 peptide binding | AID 504339, 2011 | Potency, µM (doses to about 114 µM), without a hit: at the highest dose activity change, negative = inhibition, actives largely listed as inhibitors | hit rate 4.4% among 390,000 | Lysine-specific demethylase 4A (Homo sapiens), O75164; also: % is scaled to controls: 0 for no effect and ±100 for the full control effect; nearly all actives have a fitted effect of over 50% in size
HP1b chromo inh – HTS for Inhibitors of HP1-beta Chromodomain Interactions with Methylated Histone Tails; Chromobox protein homolog 1 (Homo sapiens), P83916; AlphaScreen HP1-beta / biotin-H3K9me3 peptide binding; Potency, µM (top dose mostly 114 µM), without a hit: at the top dose activity change, negative = inhibition, hits mostly inhibitors; hit rate 0.56% among 390,000; AID 540317, 2011; also: nearly all actives have a fitted effect of over 70% in size
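HP1-beta protein (50 nM final) preincubated 30 min at room temperature with biotinylated H3(1-18)K9me3 peptide (50 nM) in PBS pH 7.4, 0.01% Tween-20, then compound added for 30 min. AlphaScreen streptavidin donor/nickel chelate acceptor beads (10 ug/mL final), 30 min dark, luminescence read.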
BAZ2B block – qHTS Assay for Inhibitors of BAZ2B; Bromodomain adjacent to zinc finger domain protein 2B (Homo sapiens), Q9UIF8; AlphaScreen BAZ2B-H3K14Ac peptide displacement; Potency, µM (highest dose often 114 µM), inactives show at the highest dose activity change, negative = inhibition, usual class: inhibitors; hit rate 4.4% among 360,000; also: % is scaled to controls: 0 for no effect and ±100 for the full control effect; nearly all actives have a fitted effect of over 60% in size
Target sequence (Q9UIF8 whole entry, looked up, the tested form may be a part): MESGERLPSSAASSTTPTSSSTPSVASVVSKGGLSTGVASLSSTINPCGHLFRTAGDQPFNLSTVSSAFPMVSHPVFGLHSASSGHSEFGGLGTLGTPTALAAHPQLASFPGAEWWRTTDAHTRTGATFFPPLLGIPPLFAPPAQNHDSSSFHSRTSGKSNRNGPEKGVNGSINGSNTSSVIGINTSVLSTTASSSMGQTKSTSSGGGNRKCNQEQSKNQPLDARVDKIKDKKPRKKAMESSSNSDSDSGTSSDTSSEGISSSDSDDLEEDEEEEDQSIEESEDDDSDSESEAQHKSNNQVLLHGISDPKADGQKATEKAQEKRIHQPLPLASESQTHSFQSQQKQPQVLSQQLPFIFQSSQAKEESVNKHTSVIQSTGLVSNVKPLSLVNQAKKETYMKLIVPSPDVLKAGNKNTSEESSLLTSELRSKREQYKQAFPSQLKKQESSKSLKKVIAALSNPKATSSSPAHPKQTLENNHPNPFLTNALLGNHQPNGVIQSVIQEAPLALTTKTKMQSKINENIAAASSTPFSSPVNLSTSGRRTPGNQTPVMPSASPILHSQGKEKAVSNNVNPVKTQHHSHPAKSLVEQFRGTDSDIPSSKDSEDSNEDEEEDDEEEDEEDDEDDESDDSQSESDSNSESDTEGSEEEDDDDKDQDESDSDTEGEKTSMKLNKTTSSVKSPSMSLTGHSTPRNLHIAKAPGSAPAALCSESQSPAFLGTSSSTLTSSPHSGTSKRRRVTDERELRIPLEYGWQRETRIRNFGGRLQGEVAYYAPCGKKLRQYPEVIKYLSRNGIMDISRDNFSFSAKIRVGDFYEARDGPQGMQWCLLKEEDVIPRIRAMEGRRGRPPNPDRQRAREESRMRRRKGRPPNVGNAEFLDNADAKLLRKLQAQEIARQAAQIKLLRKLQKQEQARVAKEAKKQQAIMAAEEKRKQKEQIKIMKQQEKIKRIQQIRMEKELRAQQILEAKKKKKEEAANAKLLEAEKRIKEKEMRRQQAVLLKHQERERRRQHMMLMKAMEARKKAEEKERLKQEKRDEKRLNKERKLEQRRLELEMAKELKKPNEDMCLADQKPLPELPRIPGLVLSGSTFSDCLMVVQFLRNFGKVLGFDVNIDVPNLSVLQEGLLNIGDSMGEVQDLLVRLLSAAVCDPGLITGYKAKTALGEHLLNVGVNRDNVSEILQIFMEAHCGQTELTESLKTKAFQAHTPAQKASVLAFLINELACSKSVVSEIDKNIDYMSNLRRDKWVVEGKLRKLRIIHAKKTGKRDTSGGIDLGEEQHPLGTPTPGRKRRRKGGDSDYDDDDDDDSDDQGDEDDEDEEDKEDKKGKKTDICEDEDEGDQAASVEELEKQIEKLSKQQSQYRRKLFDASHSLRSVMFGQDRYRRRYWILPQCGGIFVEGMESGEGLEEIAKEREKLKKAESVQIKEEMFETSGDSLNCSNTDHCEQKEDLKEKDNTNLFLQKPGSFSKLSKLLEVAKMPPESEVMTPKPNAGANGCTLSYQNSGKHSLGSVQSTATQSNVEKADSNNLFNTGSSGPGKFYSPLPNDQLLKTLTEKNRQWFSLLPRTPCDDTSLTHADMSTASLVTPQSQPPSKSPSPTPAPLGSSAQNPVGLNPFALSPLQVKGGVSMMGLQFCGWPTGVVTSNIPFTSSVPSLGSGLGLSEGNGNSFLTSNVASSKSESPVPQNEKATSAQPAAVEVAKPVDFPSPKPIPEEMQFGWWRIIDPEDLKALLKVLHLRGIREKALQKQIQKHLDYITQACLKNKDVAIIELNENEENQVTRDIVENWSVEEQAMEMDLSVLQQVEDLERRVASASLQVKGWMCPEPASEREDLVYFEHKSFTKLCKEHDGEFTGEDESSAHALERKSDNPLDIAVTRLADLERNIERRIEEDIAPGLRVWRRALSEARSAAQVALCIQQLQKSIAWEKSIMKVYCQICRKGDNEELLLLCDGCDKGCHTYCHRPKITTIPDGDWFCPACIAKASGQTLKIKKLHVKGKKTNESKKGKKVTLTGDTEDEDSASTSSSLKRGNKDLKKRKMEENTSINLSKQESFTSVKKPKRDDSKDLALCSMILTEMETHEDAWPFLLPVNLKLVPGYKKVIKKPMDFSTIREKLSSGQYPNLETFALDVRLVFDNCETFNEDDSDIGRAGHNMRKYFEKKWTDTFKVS
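Inhibition is scored as reduced AlphaScreen emission. The BAZ2B/b-H3(5-23)K14Ac complex (50 nM each) in PBS pH 7.4, 0.01% Tween-20 meets compound (up to 110 uM) for 30 min at RT before bead addition.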
PLK1 PBD block – qHTS for Inhibitors of PLK1-PDB (polo-like kinase 1 - polo-box domain): Primary Screen; AID 720504, 2013; Plk1 PBD binding of FITC phosphopeptide, fluorescence polarization; Serine/threonine-protein kinase PLK1 (Homo sapiens), P53350; hit rate 2.8% among 360,000; Potency, µM, inactives show max response, negative = inhibition, hits mostly inhibitors; also: series mostly up to about 57 µM; % is scaled to controls: 0 for no effect and ±100 for the full control effect; nearly all actives have a fitted effect of over 65% in size
Sfp inh – qHTS Assay for Inhibitors of Bacillus subtilis Sfp phosphopantetheinyl transferase (PPTase). hit rate 3.5% among 310,000. Potency, µM, for inactives: largest response in the series, negative = inhibition, most hits filed as inhibitors. Biochemical Sfp PPTase activity, qHTS;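 also: the enzyme is Sfp with the accession as filed and its product quenches rhodamine fluorescence; 0% = enzyme reaction without inhibitor and -100% = no enzyme wells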
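Reaction rates are the 30-min fluorescence difference (ex 525, em 598 nm) in wells containing 15 nM Sfp, 5 uM rhodamine-CoA and 12.5 uM BHQ-2-YbbR at pH 7.6 with 10 mM MgCl2.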
G9a inh – qHTS Assay for Inhibitors of Histone Lysine Methyltransferase G9a | Potency, µM (doses to about 102 µM), for inactives: at the top dose activity, negative = inhibition, usual class: inhibitors | Histone-lysine N-methyltransferase EHMT2 (Homo sapiens), Q96KQ7 | AID 504332, 2011 | G9a H3K9 monomethylation, AlphaScreen, 2 h | hit rate 8.8% among 350,000; also: % is scaled to controls: 0 for no effect and ±100 for the full control effect; nearly all actives have a fitted effect of over 75% in size
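AlphaScreen detection with an anti-monomethyl H3K9 antibody quantified product after a 2 h room-temperature reaction containing 500 nM biotinylated H3K9 peptide, 20 µM SAM and 20 nM enzyme, which had been preincubated 15 min with compound.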
* = called active by the depositor; ? = inconclusive; · = not tested or not shown; ! = not active in a repeat; [ ] = dose if it differs, or a comment. Only some compounds are listed: those with a hit (about 12% of all), similar ones and a draw of the others. Calls follow the shape of the dose curve; as a rule, active = well fitted curve in the direction sought with a large enough effect; inconclusive = small, poorly fitted or top-dose-only effect, or another doubt; inactive = no such curve, though single readings can be large; an effect the other way counts as inactive or inconclusive. Potency is read from the fitted curve at half-maximal effect.

SMILES	JMJD2A Tudor inh	HP1b chromo inh	BAZ2B block	PLK1 PBD block	Sfp inh	G9a inh
COc1ccc(C(=O)NC(=S)NCc2ccco2)cc1	?	-30%	?	-25%	?	·
COc1ccc2ccccc2c1CN(C)Cc1ccccc1	28µM*	14%	?	0%	15%	-7%[0.501 µM]
CC(C)C[C@H](NC(=O)c1nc[nH]c1C(=O)NC1CCNCC1)C(=O)OC(C)(C)C	?	21%	79µM*	6%	·	?
COc1ncc2nc(-c3ccccc3)c(=O)n(C[C@H]3CCCO3)c2n1	·	·	·	·	4%	7%[12.7 µM]
Cc1cccc(N2CCN(Cc3oc(CO)cc(=O)c3O)CC2)c1C	?	25%	-37%	0%	-21%	5%[12.7 µM]
Nc1nc(Sc2ccc([N+](=O)[O-])c3nonc23)c2[nH]cnc2n1	28µM*	8.9µM*	·	1.5µM*	·	·
CCN(CC)Cc1cc(NC2=NS(=O)(=O)c3ccccc32)ccc1OC(=O)c1ccccc1	-10%	43%	-7%	-5%	7%	79µM*
CC1CCC2C(C)C3C(CC4[C@@H]5CC=C6C[C@@H](O)CC[C@]6(C)C5CC[C@]34C)N2C1 (stereo not given in full)	·	·	·	·	9%	·
CCOc1ccc(CN2CCc3nc(Nc4ccc(OC)cc4OC)ncc3C2)cc1	50µM*	-36%	-37%	·	·	?
O=C(Oc1ccc(Br)cc1C(=S)N1CCCCC1)c1cc([N+](=O)[O-])cc([N+](=O)[O-])c1	?	?	?	?	-2%	?
CCCCC(=O)NC(=S)Nc1cccc(NC(=O)c2ccccc2)c1	-2%	29%	-18%	-29%	7%	50µM*
Cc1c(Cl)cccc1Nc1ccccc1C(=O)O	-10%	17%	-33%	-24%	5%	45µM*!
CCc1ccc(NC2=CC(=O)C(=O)c3ccccc32)cc1	45µM*	?	50µM*	-11%	·	4%[0.501 µM]
COc1ccc(/C=C2\SC(=O)N(CCNC(=O)Cc3coc4cc(C)ccc34)C2=O)cc1OC	-28%	10%	-38%	-11%	-23%	10µM*
CCN(CC)c1ccc(/C=C2/C(=O)c3ccc(C(=O)O)cc3C2=O)cc1	?	35µM*	25µM*	6%	?	13µM*
Brc1cccc(CN2CCN(c3ncccn3)CC2)c1	20µM*	?	?	2%	-8%	10µM*
O=C(O)/C=C/C(=O)NC1CCS(=O)(=O)C1 (stereo not given)	-7%	57%	?	-7%	-4%	3.2µM*
CC(C)OC(=O)CSc1nnc(CNc2nc(-c3ccccc3)cs2)n1C	-25%	-19%	?	?	-28%	45µM*
CN1CCN(CCCN2c3ccccc3Sc3ccc(Cl)cc32)CC1	45µM*	?	20µM*	-2%	?	16µM*!
S=C(NCCCN1CCOCC1)Nc1ccc(N2CCOCC2)cc1	-3%	37%	-7%	-1%	-8%	?
CC1CN(C(=O)CCC(=O)NCc2ccccc2)c2ccccc2S1 (stereo not given)	-8%	36%	11%	-1%	-2%	·
CCOc1ccc(OCCCC(=O)N2CCN(S(=O)(=O)c3ccc(Cl)cc3)CC2)cc1	18µM*	?	45µM*	0%	·	2.8µM*
Nc1ccccc1S(=O)(=O)Nc1cccc2cccnc12	56µM*	·	·	·	3%	·
CC(=O)N1CCc2c(sc3c2c(=O)n(CCc2ccccc2)c(=O)n3Cc2ccc(Cl)cc2)C1	-27%	11%	-32%	·	·	?
Nc1ccc(C2(c3ccc(N)cc3)OC(=O)c3ccccc32)cc1	35µM*	-2%	-28%	-9%	4%	9%
SMILES	JMJD2A Tudor inh	HP1b chromo inh	BAZ2B block	PLK1 PBD block	Sfp inh	G9a inh
COc1ccc(NC2CCCN(Cc3cccc4cnccc34)C2)cc1 (stereo not given)	?	-11%	45µM*	4%	25%	45µM*
Cc1ccc(F)c(CNC(=O)C2CCC(=O)N(Cc3ccccn3)C2)c1F (stereo not given)	-34%	21%	1%	?	13%	-1%
COc1ccc(S(=O)(=O)N2CCOCC2)cc1NC(=O)c1ccccc1C	-7%	38%	-5%	-14%	6%	·
COc1ccc(NC(=O)CN2CCN(Cc3ccc(F)cc3)S2(=O)=O)cc1Cl	-12%	32%	7%	·	·	2%[59 µM]
CC(=O)Nc1ccc(-c2ccnc3c2CC(C(=O)NCc2cccc(Cl)c2)O3)cc1 (stereo not given)	·	·	·	1%	·	·
CCN1CCN(C(=O)Cn2c(-c3cccs3)cc3cc(Cl)ccc32)CC1	-19%	20%	-3%	·	·	-27%[59 µM]
Cc1ccc(NC(=O)Cn2nnc(C(=O)NCc3ccc4c(c3)OCO4)c2N)cc1	-11%	33%	-3%	-4%	-8%	36%[59 µM]
CCOc1ccccc1NC(=O)C1CCCN1S(=O)(=O)c1ccc2nc(-c3ccccc3)[nH]c2c1 (stereo not given)	-36%	14%	?	·	·	-12%[59 µM]
CC(C)(C)OC(=O)N1CCC(NC(=O)c2nc[nH]c2C(=O)N2CCc3ccccc3C2)CC1	-27%	28%	56µM*	-1%	·	-2%[0.501 µM]
COC(=O)CS(=O)(=O)c1cccc2cccnc12	-24%	5%	-6%	30µM*	13%	12%
CCOc1ccc(CN2CCNC(=O)C2CC(=O)NCc2csc(C)n2)cc1 (stereo not given)	-18%	18%	-6%	-10%	-9%	·
O=c1c(O)c(-c2cccc(O)c2)oc2ccccc12	·	·	·	·	45µM*	·
O=C(NN=C1CCCC1)c1ccccc1O	?	40%	-7%	-4%	-3%	·
COC(=O)c1ccccc1NC(=O)Cn1cnc2sc(C)c(S(=O)(=O)N3CCC(C)CC3)c2c1=O	-12%	16%	6%	·	·	-4%[59 µM]
C=CCn1c(-c2ccoc2C)n[nH]c1=S	-1%	12%	?	-10%	4%	?
CN(C)C(=S)Nc1cccc(-c2n[nH]c(=S)o2)c1	?	0%	-22%	-21%	-46%	22µM*
